Test [1] can be described thus: Viability qHTS for spleen associated tyrosine kinase inhibitor (SYKi) naive MV4-11 cells (AID 1963823). Also: nearly all actives have a fitted effect of over 40% in size. The gist of the method:
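Viability of MV4-11 AML cells lacking prior SYK inhibitor exposure is scored by CellTiter-Glo luminescence following 72 hr compound incubation at 37 C, 5% CO2, seeded at 500 cells per well.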
On the technique in general: In qHTS, concentration-response curves come from the screen itself.

A short description of test [2]: Viability qHTS for spleen associated tyrosine kinase inhibitor (SYKi) drug resistant MV4-11 cells (AID 1963824). Also: nearly all actives have a fitted effect of over 35% in size. The gist of the method: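 SYK-inhibitor-resistant MV4-11 AML cells were seeded at 500 per well onto compound and cultured 72 hours (37 °C, 5% CO2). CellTiter-Glo was then added, and after 10 min at room temperature, luminescence gave viability.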
A short description of test [3]: Quantitative highthroughput screen to assess conditional lethalithy of NOMO1 cells grown in RPMI1640 with dialyzed fetal bovine serum (RPMI+ds) (AID 1963877). Also: nearly all actives have a fitted effect of over 30% in size.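 As to Viability: series mostly up to about 46 µM; 100% = DMSO control wells and 0% = empty wells.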 The gist of the method: (§1)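 Each medium arm—HPLM with 10% dialyzed FBS, or RPMI1640 with 5 mM glucose and 10% untreated or dialyzed FBS—was screened against an 11-point, 3-fold compound titration for 48 h at 37 °C, with CellTiter-Glo luminescence as endpoint.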

A short description of test [4]: Quantitative highthroughput screen to assess conditional lethalithy of NOMO1 cells grown in Human Plasma-Like Medium with dialyzed fetal bovine serum (HPLM+ds) (AID 1963878). Also: nearly all actives have a fitted effect of over 35% in size.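 As to Viability: 100% = DMSO wells and 0% = empty wells on each plate.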 The gist of the method: as §1
Test [5] can be described thus: Quantitative highthroughput screen to assess conditional lethalithy of P12 Ichikawa cells grown in Human Plasma-Like Medium with dialyzed fetal bovine serum (HPLM+ds) (AID 1963879). Also: nearly all actives have a fitted effect of over 35% in size. As to Viability: series mostly up to about 46 µM. The note with it: Potency: viability. The gist of the method: as §1
A short description of test [6]: Quantitative highthroughput screen to assess conditional lethalithy of P12 Ichikawa cells grown in RPMI1640 with dialyzed fetal bovine serum (RPMI+ds) (AID 1963880). Also: nearly all actives have a fitted effect of over 35% in size.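 As to Viability: 100% = DMSO wells and 0% = empty wells on each plate.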 The conditions noted are these: Potency: P12-Ichikawa viability. The gist of the method: as §1
Test [7] can be described thus: Quantitative highthroughput screen to assess conditional lethalithy of P12 Ichikawa cells grown in RPMI1640 with untreated serum (RPMI+s) (AID 1963881). Also: nearly all actives have a fitted effect of over 35% in size.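 As to Viability: series mostly up to about 46 µM; 100% = DMSO wells and 0% = empty wells without cells.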 The note with it: Potency: viability. The procedure, abridged: as §1
A short description of test [8]: Quantitative highthroughput screen to assess conditional lethalithy of SEM cells grown in RPMI1640 with unreated serum (RPMI+s) (AID 1963883). Also: nearly all actives have a fitted effect of over 35% in size.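 As to Viability: 100% = DMSO wells and 0% = empty wells without cells.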 The gist of the method:
as §1

Test [9] is described as follows: Quantitative highthroughput screen to assess conditional lethalithy of SEM cells grown in RPMI1640 with dialyzed fetal bovine serum (RPMI+ds) (AID 1963884). Also: nearly all actives have a fitted effect of over 35% in size.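 As to Viability: series mostly up to about 46 µM; 100% = DMSO control wells and 0% = empty wells without cells.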 The gist of the method:
as §1

Test [10] in a line: Cellular viability qHTS for adrenocortical cancer (ACC) cell line SW-13 (AID 1963989). Also: nearly all actives have a fitted effect of over 65% in size.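 As to activity (max response): cells grown in serum-free medium with ITS supplement; % is scaled to controls: 0 for no effect and ±100 for the full control effect.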 The note with it: SW-13 ACC cells viability, CellTiter-Glo, 48 h; activity (max response): active compounds read low. The procedure, abridged:
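SW-13 cells in ITS-supplemented serum-free DMEM were plated overnight, then exposed for 48 h at 37C to compound titrations (up to 46 uM final). Viability was read by CellTiter-Glo luminescence; four-parameter logistic fits gave IC50 and efficacy.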

Test [11] in a line: Cellular viability qHTS for adrenocortical cancer (ACC) cell line NCI-H295R (AID 1963990). Also: nearly all actives have a fitted effect of over 60% in size. The gist of the method: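 Luminescent ATP read-out (CellTiter-Glo, 20 min RT) after 48 h drug exposure of NCI-H295R cells; a titration up to 46 uM final. Data normalized to doxorubicin (100% inhibition) and DMSO (0%); 4-parameter fit gives IC50, max response.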
The nature of test [12]: Quantitative highthroughput screen to assess conditional lethalithy of SEM cells grown in Human Plasma-Like Medium with dialyzed fetal bovine serum (HPLM+ds) (AID 1963882). Also: nearly all actives have a fitted effect of over 35% in size. As to Viability: series mostly up to about 46 µM. The gist of the method: as §1

Values joined by “and” are separate entries in the source; they are usually repeats but may differ in a detail not shown here. Identical values can stand only once. Inconclusive results are not listed. Values without a mark were called inactive. Active and inactive are the calls of the source. Calls follow the shape of the dose curve; as a rule, active = well fitted curve in the direction sought with a large enough effect; inconclusive = small, poorly fitted or top-dose-only effect, or another doubt; inactive = no such curve, though single readings can be large; an effect the other way counts as inactive or inconclusive.
Potency is read from the fitted curve at half-maximal effect.

Turning to `COc1cccc2c1C(=O)c1c(O)c3c(c(O)c1C2=O)C[C@@](O)(C(=O)CO)C[C@@H]3O[C@H]1C[C@H](N)[C@@H](O)[C@H](C)O1`, the Potency in test [1] is 0.0661 µM (active); in test [2] it was 0.0525 µM (active); in test [3] it was 2.96 µM (active); in [4] it was 3.32 µM (active); in test [5] it was 2.96 µM (active); in [6], 2.96 µM (active). The Potency is 2.96 µM (active) in [7]; 1.48 µM (active) in [8]; 2.64 µM (active) in test [9]; 1.12 µM (active) in [10]; 8.91 µM (active) in test [11].
Take `CC(C)(CO)[C@@H](O)C(=O)NCCC(=O)O`: the Potency entry in [1], in test [2], in test [3], in [4], in test [5] and in test [6] was “inactive” each time. For the same molecule, the Potency result in test [7], in test [12], in test [8], in test [9] and in test [11] was “inactive” in each case. In addition, in [10], the activity (max response) was -17.7%.
For the molecule `CC[C@@H]([C@H](C)O)n1ncn(-c2ccc(N3CCN(c4ccc(OCC5CO[C@@](Cn6cncn6)(c6ccc(F)cc6F)C5)cc4)CC3)cc2)c1=O` (stereo partly drawn), the Potency is 5.9 µM (active) in test [1] and 4.17 µM (active) in test [2]. Further, the Potency entry in test [3], in [4], in [5], in test [6], in [7] and in [8] was “inactive” in each case. In addition, the Potency entry in [9] and in [11] was “inactive” throughout. Also, the activity (max response) in test [10] was -5.54%.
For `CCC(=O)NCC[C@@H]1CCc2ccc3c(c21)CCO3`, the Potency entry in [1], in test [2], in test [3], in test [4], in test [5] and in test [6] was “inactive” in each case. Also, the Potency result in test [7] and in [11] was “inactive” in each case. Besides, the values for the Potency in test [12], in [8] and in [9] were 3.32 µM (active), 5.26 µM (active) and 5.26 µM (active), respectively. In addition, the activity (max response) in test [10] is -6.57%.
For `C[C@@H]1COCCN1c1cc(C2(S(C)(=N)=O)CC2)nc(-c2ccnc3[nH]ccc23)n1` (stereo partly drawn), the Potency is 1.48 µM (active) in test [1]; 1.18 µM (active) and 2.59 µM (active) in [2]; 2.95 µM (active) in [3]; 1.17 µM (active) in test [4]; 4.17 µM (active) in test [5]; 2.95 µM (active) in test [6]. Further, the Potency in test [7] was 4.67 µM (active); in test [8] it was 1.17 µM (active); in test [11] it was 3.98 µM (active).
On to `O=c1[nH]nc(OCCCc2ccc(Cl)cc2)c(NCc2cccnc2)c1Br`, for which the Potency was 4.11 µM (active) in test [1]; 4.11 µM (active) in [2]; 5.9 µM (active) in [3]; 2.96 µM (active) in test [4]; 5.9 µM (active) in test [5]; 5.26 µM (active) in test [6]. Also, the Potency in test [12] is 0.743 µM (active); in test [8], 6.62 µM (active); in [9] it was 14.8 µM (active); in [10], 7.94 µM (active).
As to `C#Cc1cccc(Nc2ncnc3cc(OC)c(OCCCCCCC(=O)NO)cc23)c1`, the Potency was 291 nM (active) and 372 nM (active) in test [1]; 231 nM (active) and 296 nM (active) in test [2]; 0.662 µM (active) in test [3]; 0.372 µM (active) in [4]; 0.235 µM (active) in [5]; 0.166 µM (active) in test [6]. The Potency in test [7] is 0.235 µM (active); in [12] it was 0.296 µM (active); in test [8], 0.209 µM (active); in test [9], 0.209 µM (active); in test [10] it was 1.78 µM (active); in [11] it was 2 µM (active).
As to `CC(C)c1ccc2c(c1)c(SC(C)(C)C)c(CC(C)(C)C(=O)O)n2Cc1ccc(Cl)cc1`, the Potency in test [1] was 16.6 µM (active); in test [2], 10.5 µM (active). Besides, the Potency entry in test [3], in test [4], in [6], in test [7], in [12] and in test [8] was “inactive” throughout. In addition, the Potency result in [9] and in test [11] was “inactive” in each case. Further, in test [10], the activity (max response) is 11.6%.
With `O=C(N[C@@H](c1ccccc1)[C@@H]1CCCCN1)c1cccc(C(F)(F)F)c1Cl`, the Potency was 16.6 µM (active) in [1], 16.6 µM (active) in test [2], 28.2 µM (active) in [10] and 8.91 µM (active) in [11]. In addition, the Potency result in [3], in test [4] and in [5] was “inactive” throughout.
As for `O=C(Nc1ccccc1-c1cn2c(CN3CCNCC3)csc2n1)c1cnc2ccccc2n1`, the Potency in test [1] is 9.2 µM (active); in test [2], 13 µM (active); in [12] it was 18.7 µM (active); in [8], 18.7 µM (active); in test [9], 13.2 µM (active); in test [10], 3.55 µM (active). Further, the Potency result in [3] and in test [4] was “inactive” each time.
In the case of `CCN(CC)CCNC(=O)c1ccc2nc(-c3ccccc3)c(-c3ccc(CN4CCC(n5c(=O)[nH]c6ccccc65)CC4)cc3)nc2c1`, the Potency in test [1] was 2.06 µM (active) and 3.32 µM (active); in test [2], 2.59 µM (active) and 3.32 µM (active); in [3], 11.8 µM (active); in test [4] it was 2.35 µM (active); in test [5] it was 2.35 µM (active); in test [6] it was 2.64 µM (active). For the same molecule, the Potency in test [7] is 4.69 µM (active); in [12], 0.166 µM (active); in test [8] it was 0.0526 µM (active); in test [9], 0.166 µM (active); in [11] it was 3.98 µM (active).
On to `COc1ccc2c(c1)c(CC(=O)OCC(=O)O)c(C)n2C(=O)c1ccc(Cl)cc1`, for which the Potency entry in test [1], in test [2], in [3], in [4], in test [5] and in test [6] was “inactive” throughout. The Potency entry in test [7], in test [12], in [8], in test [9] and in test [11] was “inactive” in each case. The activity (max response) in test [10] was -2.34%.
On to `N#Cc1c(N(CC(=O)O)CC(=O)O)sc(C(=O)O)c1CC(=O)O`, for which the Potency result in test [1], in test [2], in test [3], in [4] and in [11] was “inactive” throughout. The Potency in test [12] was 13.2 µM (active). Also, the activity (max response) in test [10] is 0.42%.

The values are drawn from PubChem BioAssay (NCATS).
